High-throughput results from PubChem BioAssay.
hcDAF-12 act: H. contortus DAF-12 nuclear receptor activators, primary screen, cell-based, luminescence, HEK293, lit1-tk-luc reporter; HEK293 hcDAF-12 lit1-tk-luc reporter; 0% DMSO, 100% Δ7-dafachronic acid; activation, % at 6.8 µM; actives 1.4% (n = 370,000); AID 652067, 2013;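 active = activation above the mean of all tested compounds plus 3 SD, cut at about 5.5% in these data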;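 also: 100% = response to 3 µM Δ7-dafachronic acid high control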
DAX1 inh-1: DAX1 (NR0B1) inhibitors, primary screen, cell-based, HEK293, Gal4-DAX1, luciferase luminescence; inhibition, % at 6.75 µM; AID 504766, 2011; actives 0.99% (n = 340,000); HEK293 Gal4-DAX1 luciferase reporter; Nuclear receptor subfamily 0 group B member 1 (Homo sapiens), P51843;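 active = inhibition above the mean over all tested compounds plus 3 SD, cut at about 4.2% in these data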;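 also: 0% = DAX1-transfected cells with DMSO and 100% = empty-vector control cells with DMSO; inhibition shows as a rise in luminescence from relieved DAX1 repression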
Target sequence (P51843 207-470 limits assumed): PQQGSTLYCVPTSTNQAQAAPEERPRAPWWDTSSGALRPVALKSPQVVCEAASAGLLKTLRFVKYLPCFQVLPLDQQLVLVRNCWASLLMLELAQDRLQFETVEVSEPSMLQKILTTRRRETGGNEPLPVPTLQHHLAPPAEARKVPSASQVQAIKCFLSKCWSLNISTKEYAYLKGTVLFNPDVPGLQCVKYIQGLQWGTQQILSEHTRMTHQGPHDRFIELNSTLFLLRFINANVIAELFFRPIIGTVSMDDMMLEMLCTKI
ssDAF-12 act: S. stercoralis DAF-12 nuclear receptor activators, primary screen, cell-based, luminescence, HEK293, GRIP1 co-expression, lit1-tk-luc; Nuclear hormone receptor DAF-12 (Strongyloides stercoralis); HEK293 ssDAF-12/GRIP1 lit1-tk-luc reporter; % of 3 µM dafachronic acid response; activation, % at 6.8 µM; actives 1% (n = 370,000); AID 652126, 2013;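 active = activation above the mean over all tested compounds plus 3 SD, cut at about 0.9% in these data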;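 also: 0% = DMSO-only wells and 100% = 3 µM delta7-dafachronic acid wells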
DAX1 inh-2: DAX1 (NR0B1) inhibitors on StAR promoter, primary screen, cell-based, luminescence, SF-1 (NR5A1), full-length DAX-1; HEK293T StAR-luciferase reporter, SF-1/DAX-1 repression relief; inhibition, % at 6.8 µM; actives 1.1% (n = 370,000);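 active = inhibition above the mean over all tested compounds plus 3 SD, cut at about 3.6% in these data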;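 also: 0% = DAX-1 cells with DMSO and 100% = cells lacking DAX-1 with DMSO; higher inhibition means more luminescence from relief of DAX-1 repression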
hgDAF-12 ag: H. glycines DAF-12 receptor agonists, primary screen, cell-based, luminescence, HEK293, GAL4 fusion, UAS-luciferase. AID 687014, 2013. actives 1.8% (n = 370,000). activation, % at 6.8 µM. HEK293 GAL4-hgDAF12 UAS-luciferase reporter, agonist luminescence; normalized to butyrate control. Nuclear hormone receptor DAF-12 (Heterodera glycines), GAL4 fusion;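 active = activation above a cutoff set at the mean of all screened compounds plus 3 SD, cut at about 10% in these data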;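 also: 0% = DMSO wells and 100% = sodium butyrate wells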
* marks the source's active call; other numbers are inactive results. Shown are actives, neighbours in structure and some others; about 4.1% of the full set was active somewhere.

`COc1ccc(C(=O)Nc2ccc([N+](=O)[O-])cn2)cc1OC` gave hcDAF-12 act -0.9, DAX1 inh-1 -1.3, ssDAF-12 act -1.3, DAX1 inh-2 1.0 and hgDAF-12 ag -0.4.
For CCOc1ccccc1CN1CCN(Cc2ccc3cc(F)ccc3n2)CC1CCO (centres undefined) the results were hcDAF-12 act 5.0, DAX1 inh-1 5.4*, ssDAF-12 act 0.1, DAX1 inh-2 0.1 and hgDAF-12 ag 2.5.
`O=C1N=C(N2CCCC2)S/C1=C\c1ccccc1` gave hcDAF-12 act -2.1, DAX1 inh-1 1.2, ssDAF-12 act -1.2, DAX1 inh-2 0.5 and hgDAF-12 ag 1.1.
`CCOc1ccc2c(c1)ncn2Cc1ccccc1` gave hcDAF-12 act 0.0, DAX1 inh-1 4.7*, ssDAF-12 act -1.4, DAX1 inh-2 0.6 and hgDAF-12 ag 0.5.
Screening Cc1ccc(CC(=O)Nc2cccc(C)n2)cc1 returned hcDAF-12 act 3.2, DAX1 inh-1 2.1, ssDAF-12 act 1.9*, DAX1 inh-2 1.7 and hgDAF-12 ag 4.6.
O=S(=O)(c1ccccc1F)n1c(CN2CCOCC2)nc2ccccc21 was read as hcDAF-12 act 0.1, ssDAF-12 act -0.4, DAX1 inh-2 -0.2 and hgDAF-12 ag 1.8.
For Cc1nc2ccc(S(=O)(=O)NCC(=O)N(C)Cc3ccccc3F)cc2s1 the results were hcDAF-12 act -2.7, ssDAF-12 act -0.9, DAX1 inh-2 -1.1 and hgDAF-12 ag -2.5.
`CC1(c2nnnn2Cc2ccccc2)CN(S(C)(=O)=O)CC(=O)N1Cc1cccs1` (centres undefined) gave hcDAF-12 act -2.2, ssDAF-12 act -0.9, DAX1 inh-2 0.8 and hgDAF-12 ag 3.5.
Screening CN(C)S(=O)(=O)c1ccc(C(=O)Nc2ccc(Cl)cc2)cc1 returned hcDAF-12 act -1.1, DAX1 inh-1 -1.8, ssDAF-12 act -1.4, DAX1 inh-2 -2.0 and hgDAF-12 ag -0.2.
CC(=O)Nc1ccc(OCc2ccc3c(c2)OCO3)cc1 was read as hcDAF-12 act 5.0, DAX1 inh-1 3.8, ssDAF-12 act -0.1, DAX1 inh-2 0.7 and hgDAF-12 ag 12.2*.
O=c1c2ccccc2oc2cc(-c3ccc4[nH]ccc4c3)ccc12 was read as hcDAF-12 act 3.0, DAX1 inh-1 -1.9, ssDAF-12 act -0.4, DAX1 inh-2 0.2 and hgDAF-12 ag 11.2*.
For COC(=O)[C@@H](CC(C)C)CP(=O)(OC)[C@@H](C)NC(=O)OCc1ccccc1 (some centres undefined) the results were hcDAF-12 act 1.0, ssDAF-12 act -0.9, DAX1 inh-2 -1.4 and hgDAF-12 ag 4.6.
Screening O=C(Nc1ccc(-c2cn3ccccc3n2)cc1)c1cccs1 returned hcDAF-12 act 1.4, DAX1 inh-1 1.2, ssDAF-12 act -0.1, DAX1 inh-2 3.6 and hgDAF-12 ag 12.4*.
Cc1cc(OCC(=O)N(C)Cc2ccccc2)ccc1Cl was read as hcDAF-12 act 4.4, DAX1 inh-1 1.7, ssDAF-12 act 1.6*, DAX1 inh-2 0.8 and hgDAF-12 ag 8.6.
For COc1cccc(-c2noc(CCC(=O)N3CCN(c4cc(C)ccc4C)CC3)n2)c1 the results were hcDAF-12 act 0.1, DAX1 inh-1 -0.5, ssDAF-12 act -1.5, DAX1 inh-2 -0.3 and hgDAF-12 ag 3.4.
CC(Oc1ccc2ccc(=O)oc2c1)C(=O)NCC1CCC(C(=O)O)CC1 (centres undefined) was read as hcDAF-12 act -0.7, DAX1 inh-1 4.7*, ssDAF-12 act -0.1, DAX1 inh-2 1.2 and hgDAF-12 ag -2.3.
Screening Cc1ccccc1NC(=O)COc1ccc(Br)cc1CNCCCO returned hcDAF-12 act 1.8, DAX1 inh-1 5.2*, ssDAF-12 act -0.3, DAX1 inh-2 0.0 and hgDAF-12 ag 0.1.
For C=CCNc1oc(/C=C/c2ccccc2)nc1C#N the results were hcDAF-12 act 4.5, DAX1 inh-1 3.0, ssDAF-12 act 0.9*, DAX1 inh-2 3.9* and hgDAF-12 ag 9.0.
